# In the supplement of paper PMC8728848:
# This excerpt belongs to a sample that is enriched for the strongest signals.
# B1: Epa1-NP-mutant-Y228W (Candida glabrata), Q6VBJ0 (protein)
# chain: MILNPALFLNKCVCIYTTLILLLLTNGGYATSSNDISLASKDPTTFPLGCSPDITTPKKGLSMELYSYDFRKKGSYPCWDAAYLDPNYPRTGYKSHRLLAKVDGVTGNINFYYHATKGCTPQLGHLPASYNYPKPLTMTNFTMLLYGYFRPKVTGFHTFTISADDLLFVNFGAGNAFDCCRRDSSADHFGNYQAYAIWGSKTAKDELTVHLDAGVYYPIRLFYNNREWDGALSFTFKTESNENTVSDFSEYFFSLDDTEEGCPGLISYDSSCASVKTSKIIGIDYHTETPNENLVPITKTIYHLGIPCTGTTTTPLCGSGFYDPLANKCVTINTSSTSSVTKTTSHTTSKEVSFHSSISSQKTLIPKSIPSPYGPIKSQSIPTEMETSSEISSSEYAFSDVISTPSHSPYTKKHSSLNSSSYTSTVIHSLTSYSISQGIFSTSLSEQNITSKSSTDKFSTATSMSNNITQSSIIISQFSTNNENYTTTSMHTSSDKISTETLNNSISTTTSILFSNSSTILKNNTTIISSDKDTHYHPVNPTIVCSTNKTEIICASITQPSISNSNNHWSSSVLKFNSTTVRSTLPSSAGSNETSINVPFSSSTESNTSTSSTSTSNSKMVRSTLPSSAGSNETSISVPFSSSTESNTSTSSTSTSNSKMVRSTLPSSAGSNETSINVPFSSSTESNTSTSSTSTSNSKTVRSTPFSSAGIIMTSLSQRNNKSASSYASSNSKCYNTADSCRKVHSTPSYLLTSSYTSEGVDYDCSLVSTKLKINDTNCVNNKHTTKSCLKTSVTTTIPTLEIKTARKSSSNTIGLHSYPTSSPNKSISSAPIIGYISSFKTIKTASPSYQTSDLTTITTITSLNNPGSTAVENTHESNDKSRKTSSNDISSKHSVIKETKDAVESSNKSHQTNTLKCSSIIIASSSHNSYESLGGTTLTLTLSKVYSPQNNDTLPFLEISEVNPSRTVLPESSKMMQYLTSTEERNKTARNTIATNIVSISTFHFEGEGNAIRMGYTQLLLMLIGIIVMNIGT
# Tests used:
# Test in all cases: glycan array binding signal (z-score within array); higher = stronger binding
# Details in all cases: glycan notation: IUPAC condensed, linker removed; mutation: Y228W
# [1] = molecular target: Fuc(a1-2)Gal(b1-3)GlcNAc(b1-3)[Neu5Ac(a2-6)Gal(b1-4)GlcNAc(b1-6)]Gal(b1-4)Glc
# How it was run: (§1)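 Negative Z-scores can be read as non-binding. The Z-score is calculated within each array and then averaged across arrays of one protein sequence at different concentrations or buffers and across linkers. Arrays, 3228 in all, were curated from the Consortium for Functional Glycomics database and kept only where the protein sequence was available.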
# [2] = molecular target: Fuc(a1-2)Gal(b1-4)Glc
# How it was run: as §1
# [3] = molecular target: Fuc(a1-2)Gal(b1-4)GlcNAc(b1-3)Gal(b1-4)GlcNAc(b1-2)Man(a1-3)[Fuc(a1-2)Gal(b1-4)GlcNAc(b1-3)Gal(b1-4)GlcNAc(b1-2)Man(a1-6)]Man(b1-4)GlcNAc(b1-4)GlcNAc
# How it was run: as §1
# [4] = molecular target: Fuc(a1-2)Gal(b1-4)GlcNAc(b1-3)[Fuc(a1-3)[Gal(b1-4)]GlcNAc(b1-6)]Gal(b1-4)Glc
# How it was run: as §1
# [5] = molecular target: Fuc(a1-2)Gal(b1-4)GlcNAc(b1-6)GalNAc
# How it was run: as §1
# [6] = molecular target: Fuc(a1-2)Gal(b1-4)[Fuc(a1-3)]GlcNAc(b1-3)GalNAc
# How it was run: as §1
# [7] = molecular target: Fuc(a1-2)[Gal(a1-3)]Gal(b1-3)GlcNAc(b1-3)GalNAc
# How it was run: as §1
# [8] = molecular target: Fuc(a1-2)[Gal(a1-3)]Gal(b1-4)GlcNAc(b1-2)Man
# How it was run: as §1
# [9] = molecular target: Fuc(a1-2)[Gal(a1-3)]Gal(b1-4)[Fuc(a1-3)]GlcNAc
# How it was run: as §1
# [10] = molecular target: Fuc(a1-2)[GalNAc(a1-3)]Gal(b1-4)[Fuc(a1-3)]GlcNAc
# How it was run: as §1
# [11] = molecular target: Fuc(a1-2)[GalNAc(a1-3)]Gal(b1-4)[Fuc(a1-3)]GlcNAc(b1-3)GalNAc
# How it was run: as §1
# [12] = molecular target: Fuc(a1-3)[Gal(b1-4)]GlcNAc(b1-2)Man(a1-3)[Fuc(a1-3)[Gal(b1-4)]GlcNAc(b1-2)Man(a1-6)]Man(b1-4)GlcNAc(b1-4)[Fuc(a1-6)]GlcNAc
# How it was run: as §1
# [13] = molecular target: Fuc(a1-3)[Gal(b1-4)]GlcNAc(b1-3)Gal(b1-4)[Fuc(a1-3)]GlcNAc(b1-3)Gal(b1-4)[Fuc(a1-3)]GlcNAc
# How it was run: as §1
# [14] = molecular target: Fuc(a1-3)[Gal3S(b1-4)]GlcNAc6S
# How it was run: as §1
# [15] = molecular target: Gal(a1-3)Gal(b1-4)GlcNAc(b1-6)GalNAc
# How it was run: as §1
# [16] = molecular target: Gal(a1-3)[Gal(a1-4)]Gal(b1-4)GlcNAc
# How it was run: as §1
# [17] = molecular target: Gal(a1-4)Gal(b1-4)GlcNAc
# How it was run: as §1
# [18] = molecular target: Gal(b1-3)Gal(b1-4)GlcNAc
# How it was run: as §1
# [19] = molecular target: Gal(b1-3)GalNAc
# How it was run: as §1
# [20] = molecular target: Gal(b1-3)GalNAc(b1-3)Gal
# How it was run: as §1
# [21] = molecular target: Gal(b1-3)GalNAc(b1-4)Gal(b1-4)Glc
# How it was run: as §1
# [22] = molecular target: Gal(b1-3)GalNAc(b1-4)[Neu5Ac(a2-3)]Gal(b1-4)Glc
# How it was run: as §1
# [23] = molecular target: Gal(b1-3)GlcNAc
# How it was run: as §1
# [24] = molecular target: Gal(b1-3)GlcNAc(b1-2)Man
# How it was run: as §1
# [25] = molecular target: Gal(b1-3)GlcNAc(b1-3)Gal(b1-4)GlcNAc
# How it was run: as §1
# [26] = molecular target: Gal(b1-3)GlcNAc(b1-3)Gal(b1-4)GlcNAc(b1-2)Man(a1-3)[Gal(b1-3)GlcNAc(b1-3)Gal(b1-4)GlcNAc(b1-2)Man(a1-6)]Man(b1-4)GlcNAc(b1-4)GlcNAc
# How it was run: as §1
# [27] = molecular target: Gal(b1-4)GlcNAc(a1-6)Gal(b1-4)GlcNAc
# How it was run: as §1
# [28] = molecular target: Gal(b1-4)GlcNAc(b1-2)Man(a1-3)[Gal(b1-4)GlcNAc(b1-2)Man(a1-6)]Man(b1-4)GlcNAc(b1-4)[Fuc(a1-6)]GlcNAc
# How it was run: as §1
# [29] = molecular target: Gal(b1-4)GlcNAc(b1-2)[Gal(b1-4)GlcNAc(b1-6)]Man(a1-6)[GlcNAc(b1-4)][Gal(b1-4)GlcNAc(b1-2)Man(a1-3)]Man(b1-4)GlcNAc(b1-4)GlcNAc
# How it was run: as §1
# [30] = molecular target: Gal(b1-4)GlcNAc(b1-3)Gal(b1-4)GlcNAc(b1-2)[Gal(b1-4)GlcNAc(b1-3)Gal(b1-4)GlcNAc(b1-6)]Man(a1-6)[Gal(b1-4)GlcNAc(b1-3)Gal(b1-4)GlcNAc(b1-2)Man(a1-3)]Man(b1-4)GlcNAc(b1-4)[Fuc(a1-6)]GlcNAc
# How it was run: as §1
binder,measurement,setting,value
B1,glycan array binding signal (z-score),[1],-0.437
same,glycan array binding signal (z-score),[2],-0.146
same,glycan array binding signal (z-score),[3],0.051
same,glycan array binding signal (z-score),[4],-0.169
same,glycan array binding signal (z-score),[5],0.006
same,glycan array binding signal (z-score),[6],-0.204
same,glycan array binding signal (z-score),[7],-0.019
same,glycan array binding signal (z-score),[8],-0.304
same,glycan array binding signal (z-score),[9],-0.288
same,glycan array binding signal (z-score),[10],-0.138
same,glycan array binding signal (z-score),[11],-0.1
same,glycan array binding signal (z-score),[12],0.029
same,glycan array binding signal (z-score),[13],-0.169
same,glycan array binding signal (z-score),[14],0.109
same,glycan array binding signal (z-score),[15],-0.035
same,glycan array binding signal (z-score),[16],-0.336
same,glycan array binding signal (z-score),[17],-0.087
same,glycan array binding signal (z-score),[18],7.29
same,glycan array binding signal (z-score),[19],2.78
same,glycan array binding signal (z-score),[20],2.53
same,glycan array binding signal (z-score),[21],15
same,glycan array binding signal (z-score),[22],4.99
same,glycan array binding signal (z-score),[23],-0.24
same,glycan array binding signal (z-score),[24],-0.27
same,glycan array binding signal (z-score),[25],-0.333
same,glycan array binding signal (z-score),[26],-0.274
same,glycan array binding signal (z-score),[27],3.19
same,glycan array binding signal (z-score),[28],0.093
same,glycan array binding signal (z-score),[29],-0.205
same,glycan array binding signal (z-score),[30],2.98
